Fam108B inh = mouse Fam108B serine hydrolase inhibitors, primary screen, counter-screen for RBBP9 inhibitor project, biochemical, fluorescence polarization | recombinant Fam108B, FP-Rh probe fluorescence polarization | inhibition, % at 9.51 µM | 300,000 tested, 0.33% active | AID 1947, 2009;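 active = inhibition above the screen mean inhibition plus 3 SD, computed separately per campaign, cut at about 18% in these data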;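 note: inhibitors lower polarization as less probe binds the enzyme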
PRMT1 FP inh = PRMT1 methyltransferase inhibitors, primary screen, biochemical, fluorescence polarization. Protein arginine N-methyltransferase 1 (Homo sapiens), Q99873. recombinant PRMT1, activity-based probe fluorescence polarization. inhibition, % at 2.79 µM. 370,000 tested, 1.3% active. AID 652257, 2013;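 active = inhibition above about 21% made by adding two undisclosed values, limit read from the data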
SIAE inh = human SIAE inhibitors, primary screen, biochemical, fluorescence polarization, FP-Rh probe, 1536-well HTS; Sialate O-acetylesterase (Homo sapiens), Q9HAT2; SIAE FP-Rh probe binding; inhibition, % at 9.66 µM; 370,000 tested, 0.69% active;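 active = inhibition above a cutoff: mean of compounds within the control limits plus 3 SD of those, cut at about 17% in these data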;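 note: 0% = plate median of compound wells and 100% = probe without SIAE protein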
TCR-CD3 inh = inhibitors of human TCR-CD3 interaction, primary screen, biochemical, fluorescence, TAMRA-labeled TCR probe. T-cell receptor (TCR). AID 651800, 2012. 360,000 tested, 0.37% active. inhibition, % at 9.4 µM; in the data active = inhibition above about 19%;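 note: recombinant mutant TCR 2C K166C tagged with TAMRA read by polarization; 0% = receptor in buffer alone and 100% = receptor with positive control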
PAD4 FP inh = human PAD4 inhibitors, primary screen, biochemical, fluorescence polarization, 1536-well format; inhibition, % at 6.36 µM; recombinant PAD4, RCA probe fluorescence polarization; 330,000 tested, 0.41% active; Protein-arginine deiminase type-4 (Homo sapiens), Q9UM07;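 active = percent inhibition above a cutoff equal to the mean of all tested compounds plus 3 SD, cut at about 15% in these data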;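 note: 0% = PAD4 with RCA probe and DMSO and 100% = probe without PAD4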
Target sequence (Q9UM07 whole entry, looked up): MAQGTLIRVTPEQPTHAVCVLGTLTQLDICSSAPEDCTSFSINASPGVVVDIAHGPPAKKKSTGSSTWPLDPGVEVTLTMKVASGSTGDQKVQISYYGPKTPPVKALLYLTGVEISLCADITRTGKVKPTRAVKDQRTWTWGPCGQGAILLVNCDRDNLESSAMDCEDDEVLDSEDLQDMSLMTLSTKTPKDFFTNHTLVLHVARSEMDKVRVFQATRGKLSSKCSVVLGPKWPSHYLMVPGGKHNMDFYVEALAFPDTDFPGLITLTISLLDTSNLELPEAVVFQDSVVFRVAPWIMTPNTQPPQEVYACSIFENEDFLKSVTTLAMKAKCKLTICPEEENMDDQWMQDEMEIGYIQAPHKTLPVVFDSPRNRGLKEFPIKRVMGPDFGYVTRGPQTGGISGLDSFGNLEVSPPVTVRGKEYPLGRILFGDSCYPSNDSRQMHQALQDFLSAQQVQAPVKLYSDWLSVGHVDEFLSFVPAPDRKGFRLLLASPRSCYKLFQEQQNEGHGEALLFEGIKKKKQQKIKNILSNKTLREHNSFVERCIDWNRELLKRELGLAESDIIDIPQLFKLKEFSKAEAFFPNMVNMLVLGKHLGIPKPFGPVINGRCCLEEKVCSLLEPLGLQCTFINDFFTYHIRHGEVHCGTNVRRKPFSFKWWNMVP
PME-1 primary = PME-1 inhibitors via competitive probe labeling, primary screen, biochemical, fluorescence polarization, FP-Rh probe, HTS; Protein phosphatase methylesterase 1 (Homo sapiens), Q9Y570; recombinant PME-1; inhibition, % at 5.9 µM; 320,000 tested, 0.53% active; AID 2130, 2009;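 active = inhibition above the campaign mean of all compounds plus 3 SD, cut at about 26% in these data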;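 note: competitive labeling of PME-1 active site by serine hydrolase directed probe; 0% = PME-1 with DMSO and 100% = wells lacking PME-1 enzyme; inhibitors block probe labeling so polarization falls and inhibition rises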
PRMT1 inh conf = PRMT1 methyltransferase inhibitors, confirmation, biochemical, fluorescence polarization, triplicate | inhibition, % at 2.79 µM | recombinant His-PRMT1, activity-based probe fluorescence polarization | shares compounds with PRMT1 FP inh | 3,300 tested, 42% active;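 active = mean inhibition across replicates above the hit cutoff derived for the earlier primary screen, cut at about 22% in these data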
* marks the source's active call; other numbers are inactive results; · = not tested or not shown; ! = a repeat was not active. Only some compounds are listed: those with a hit (about 2.6% of all), similar ones and a draw of the others.

SMILES	Fam108B inh	PRMT1 FP inh	SIAE inh	TCR-CD3 inh	PAD4 FP inh	PME-1 primary	PRMT1 inh conf
C1CSC2(N1)C1CC3CC(C1)CC2C3 (centres undefined)	-0.1	50.5*	-5.8	-7.2	2.7	2.8	34.6*
O=[n+]1c2c(n([O-])c3ccccc31)CCCC2	1.4	76.2*	1.4	2.0	0.5	1.5	-1.5
O=S1(=O)c2ccc(Br)cc2OC[C@@H](Cc2ccccc2)N1Cc1cn(Cc2ccc(F)cc2)nn1	·	-1.1	-4.0	·	·	·	·
CCN(CC)c1ccc2cc(C(C)=O)c(=O)oc2c1	0.3	-23.8	3.9	2.0	3.0	3.7	·
C=CCn1c(SCC(=O)Nc2ccc(Br)cc2)nc(O)c(CC)c1=O	5.2	53.4*	-2.1	-3.9	2.7	4.5	15.9
Cc1ccc(-c2nn(-c3ccccc3)cc2CN(Cc2ccccc2)C(=O)c2ccco2)o1	-4.4	39.1*	-14.9	4.9	-0.9	-15.7	18.6
CCOc1ccc(N2C(=O)CC(Sc3nnnn3-c3ccccc3)C2=O)cc1 (centres undefined)	·	76.4*	-10.3	-3.2	·	·	43.4*
CCNC(=O)C[C@H]1CC[C@H]2[C@@H](COc3ccc(NC(=O)c4ccc5c(c4)OCO5)cc3C(=O)N2C)O1	·	7.6	1.4	·	·	·	·
CCCCC(=O)N[C@H]1CC[C@@]23CCCN2C(=O)CCC[C@H]3[C@H]1C	·	-2.1	-2.9	·	·	·	·
Cc1ccc(-c2nn(-c3ccccc3)cc2/C=C/C(=O)O)o1	-5.9	30.6*	-1.2	-0.3	-0.9	-5.7	0.1
Oc1ccc(CNc2ccccc2Br)c2cccnc12	·	32.4*	6.1	·	·	·	19.2
O=[N+]([O-])c1cc(-c2ncccn2)c([N+](=O)[O-])s1	0.3	28.1*	9.4	5.8	1.4	-1.5	36.5*
Cc1cc(=O)oc2cc(OCC(=O)OCC(=O)NCCc3ccccc3)ccc12	-0.6	27.1*!	-2.8	5.6	-6.5	1.9	-1.6
O=C(Nc1cccc(C(F)(F)F)c1)/C(=C\c1ccco1)NC(=O)c1cccs1	3.4	21.1	-16.4	1.1	-2.9	-9.7	·
CN1C(=O)C[C@@](C#N)(C(=O)N2CCCC2)[C@H]1c1ccccc1	·	1.8	-0.3	·	·	·	·
CC(C)C[C@H](NC1(C(=O)NC2CCCCC2)CCC1)C(=O)NCC(c1ccccc1)c1ccccc1	·	5.0	-5.2	·	·	·	·
O=C(NCc1cccs1)C1CCN(S(=O)(=O)c2cccc3ccccc23)CC1	·	3.5	-2.1	·	·	·	·
COc1ccc(C=Nn2c(-c3ccc(F)cc3)n[nH]c2=S)c(OC)c1OC	·	30.4*	7.2	·	·	·	6.3
COc1cc(C(=O)N2CCC(N3CCCCCC3)CC2)cc(OC)c1OC	7.6	0.6	-0.1	3.6	-0.7	-4.5	·
O=C(O)C1CCN(c2ccc(Cl)nn2)CC1	-0.7	-1.3	0.7	-1.3	2.3	-0.7	·
COc1ccc2[nH]c3c(c2c1)CCN[C@]31C(=O)N(C)c2ccccc21	·	0.1	-2.0	·	·	·	·
O=C(NN1C(=O)C2C3C=CC(O3)C2C1=O)c1cccc(O)c1 (centres undefined)	-1.7	54.2*	-3.0	-11.4	2.7	1.3	0.2
NC(=O)c1nsc(C(=O)N(Cc2ccco2)C(C(=O)NCc2ccc(F)cc2)c2ccc(O)cc2)c1N (centres undefined)	-3.2	-4.4	-4.4	1.1	2.2	4.3	·
CCC(C)N(C(C)CC)S(=O)(=O)c1ccc2[nH]c(=O)oc2c1 (centres undefined)	·	5.2	9.1	·	·	·	·
CC1(C)N=C(SCC(=O)Nc2ccc(Cl)cc2)C(c2ccc(Cl)cc2)=N1	-1.8	28.4*	-23.9	-1.4	3.2	-9.8	10.7
SMILES	Fam108B inh	PRMT1 FP inh	SIAE inh	TCR-CD3 inh	PAD4 FP inh	PME-1 primary	PRMT1 inh conf
CN[C@H]1CCc2cc(OC)c(OC)c(OC)c2-c2ccc(N(C)CC(OC)OC)c(=O)cc21	1.2	2.9	5.0	-7.1	1.4	0.0	·
O=C(O)/C=C/C(=O)Nc1ccccc1-c1ccccc1	-0.3	29.7*	-2.7	2.8	-4.5	-4.2	-1.5
C[C@@H](CO)NC(=O)[C@H]1O[C@@H](n2ccc(=O)[nH]c2=O)[C@H](O)[C@@H]1O	·	2.5	6.7	-3.1	·	·	·
Cc1ccc(N2C(=O)CS(=O)C(c3ccccc3)C2=O)cc1C (centres undefined)	-0.5	90.4*	0.2	5.9	-1.4	-3.6	89.9*
CCC1(O)C(=O)OCc2c1cc1n(c2=O)Cc2cc3cc(O)ccc3nc2-1 (centres undefined)	·	28.5*	13.6	2.5	·	·	30.7*
O=C(Nc1ccc(Cl)cc1)Nc1ccccc1C(=O)N1CCCC1	·	-1.8	-2.9	·	·	·	·
O=C1CCC/C(=N/NC(=O)c2sc3ccccc3c2Cl)C1	-14.8	85.2*	-2.9	-15.6	-13.1	-17.6	8.2
CCCC[C@H]1C2CC(OC(=O)Nc3ccc(C(F)(F)F)cc3)C(C2)[C@H]2CCCCN21 (some centres undefined)	·	2.0	0.6	·	·	·	·
O=C(CC(Sc1ccccc1)c1cccs1)c1ccco1 (centres undefined)	0.4	80.3*	-4.6	-3.2	4.8	1.8	83.4*
CC1=C(C(=O)Nc2ccccc2)C(c2ccc(O)cc2)N2C(=O)CSC2=N1 (centres undefined)	-5.5	25.7*	-75.1	8.1	-12.8	-6.2	29.4*
CN1C(=O)c2cc(NC(=O)Nc3ccccc3)ccc2OC[C@H]2O[C@@H](CC(=O)NCc3ccc(-c4ccccc4)cc3)CC[C@@H]21	·	4.4	-13.0	·	·	·	·
Cc1ccc(NC(=O)CSC(N)=O)cc1Cl	7.4	28.4*	-13.6	3.3	13.4	-8.4	89.2*
NC(=O)SCC(=O)Nc1ccc(Cl)c(Cl)c1	2.7	49.2*	-36.4	1.9	7.9	-2.9	94.1*
COc1cc(S(=O)(=O)N2CCN(C(=O)c3ccco3)CC2)c(OC)cc1C	0.7	1.2	0.3	-0.6	-4.5	-0.4	·
CC(=O)NC1C(=O)N=C(SCC(=O)Nc2cccc(Cl)c2)NC1=O (centres undefined)	-0.9	38.7*	-3.6	2.9	5.9	0.3	8.2
N#CC1=C(N)C(C#N)(C#N)[C@H](c2ccoc2)[C@H]2CN(Cc3ccccc3)CC=C12	1.2	33.2*	8.4	8.8	-4.0	13.7	4.9
C[n+]1c2n(c3ccccc31)N=C(c1ccc(Cl)cc1)CS2	-0.1	39.9*	7.3	7.1	6.7	1.3	17.6
COc1ccccc1C(=O)Oc1ccc2c(c1)O/C(=C\c1ccncc1)C2=O	-2.4	38.2*	1.3	-1.2	1.3	-0.2	12.9

Screening results (PubChem BioAssay)
